# Results from PubChem BioAssay AID1159580 (chemical genetic matrix, 2015).
# About 2,000 (36%) of roughly 5,500 compounds were called active. Not shown: some 18% with an inconclusive outcome. The list shows a part of the results. A number with no mark means an inactive call. Cut-off read from the data, not from the text of the source: active = normalized growth mostly below about 0.91 (no sharp cut-off); inconclusive = no clear call, values can overlap the other calls; inactive = mostly above about 0.92.
# Test: chemical genetic growth profiling, strain panel (AID 1159580);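 note: tested at 20 µM; growth read once vehicle control cultures reached saturation at 30 °C; 1 = growth at the plate median or of vehicle wells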
# Details: growth OD
structure (smiles),measurement,setting,value
CC[C@@]1(O)C(=O)OCc2c1cc1n(c2=O)Cc2cc3cc(O)ccc3nc2-1,normalized growth,"S. cerevisiae deletion strains, locus YKL068W, stronger effect = lower value",0.996
same,normalized growth,"S. cerevisiae deletion strains, locus YKL085W, strain MDH1 (second series), stronger effect = lower value",1.01
same,normalized growth,"S. cerevisiae deletion strains, locus YKL085W, strain MDH1, stronger effect = lower value",1.01
same,normalized growth,"S. cerevisiae deletion strains, locus YKL160W, strain elf1, stronger effect = lower value",1.02
same,normalized growth,"S. cerevisiae deletion strains, locus YKL190W, strain CNB1, stronger effect = lower value",1.02
same,normalized growth,"S. cerevisiae deletion strains, locus YKR001C, strain vps1, stronger effect = lower value",1
same,normalized growth,"S. cerevisiae deletion strains, locus YKR026C, strain gcn3, stronger effect = lower value",0.997
same,normalized growth,"S. cerevisiae deletion strains, locus YKR091W, strain srl3, stronger effect = lower value",1.01
same,normalized growth,"S. cerevisiae deletion strains, locus YLL001W, strain dnm1, stronger effect = lower value",1
same,normalized growth,"S. cerevisiae deletion strains, locus YLL026W, stronger effect = lower value",1.02
same,normalized growth,"S. cerevisiae deletion strains, locus YLL041C, strain sdh2, stronger effect = lower value",1.02
same,normalized growth,"S. cerevisiae deletion strains, locus YLR027C, strain aat2, stronger effect = lower value",1
same,normalized growth,"S. cerevisiae deletion strains, locus YLR039C, strain RIC1, stronger effect = lower value",1.03
same,normalized growth,"S. cerevisiae deletion strains, locus YLR058C, strain SHM2, stronger effect = lower value",1.02
same,normalized growth,"S. cerevisiae deletion strains, locus YLR102C, strain apc9, stronger effect = lower value",0.992
same,normalized growth,"S. cerevisiae deletion strains, locus YLR113W, strain HOG1, stronger effect = lower value",0.942
same,normalized growth,"S. cerevisiae deletion strains, locus YLR221C, strain rsa3, stronger effect = lower value",0.966
same,normalized growth,"S. cerevisiae deletion strains, locus YLR258W, strain gsy2, stronger effect = lower value",1.03
same,normalized growth,"S. cerevisiae deletion strains, locus YLR262C, strain YPT6 (second series), stronger effect = lower value",0.984
same,normalized growth,"S. cerevisiae deletion strains, locus YLR262C, strain YPT6, stronger effect = lower value",1.04
same,normalized growth,"S. cerevisiae deletion strains, locus YLR268W, strain sec22, stronger effect = lower value",0.96
same,normalized growth,"S. cerevisiae deletion strains, locus YLR320W, strain mms22, stronger effect = lower value",0.884
same,normalized growth,"S. cerevisiae deletion strains, locus YLR330W, strain CHS5, stronger effect = lower value",1.02
same,normalized growth,"S. cerevisiae deletion strains, locus YLR342W, strain FKS1 (second series), stronger effect = lower value",0.995
same,normalized growth,"S. cerevisiae deletion strains, locus YLR342W, strain FKS1, stronger effect = lower value",1.01
same,normalized growth,"S. cerevisiae deletion strains, locus YLR357W, strain rsc2, stronger effect = lower value",1.03
same,normalized growth,"S. cerevisiae deletion strains, locus YLR370C, strain arc18, stronger effect = lower value",1.01
same,normalized growth,"S. cerevisiae deletion strains, locus YLR371W, strain rom2, stronger effect = lower value",0.994
same,normalized growth,"S. cerevisiae deletion strains, locus YLR384C, strain iki3, stronger effect = lower value",1.02
same,normalized growth,"S. cerevisiae deletion strains, locus YLR418C, strain cdc73, stronger effect = lower value",1.02
same,normalized growth,"S. cerevisiae deletion strains, locus YML016C, strain PPZ1, stronger effect = lower value",1.02
same,normalized growth,"S. cerevisiae deletion strains, locus YML032C, strain rad52, stronger effect = lower value",0.407 (active)
same,normalized growth,"S. cerevisiae deletion strains, locus YML120C, strain ndi1, stronger effect = lower value",0.995
same,normalized growth,"S. cerevisiae deletion strains, locus YML124C, strain tub3, stronger effect = lower value",0.983
same,normalized growth,"S. cerevisiae deletion strains, locus YMR058W, strain fet3, stronger effect = lower value",1.01
same,normalized growth,"S. cerevisiae deletion strains, locus YMR078C, strain ctf18, stronger effect = lower value",0.947
same,normalized growth,"S. cerevisiae deletion strains, locus YMR125W, strain sto1, stronger effect = lower value",1.03
same,normalized growth,"S. cerevisiae deletion strains, locus YMR129W, stronger effect = lower value",1.02
same,normalized growth,"S. cerevisiae deletion strains, locus YMR205C, strain PFK2, stronger effect = lower value",0.98
same,normalized growth,"S. cerevisiae deletion strains, locus YMR223W, strain ubp8, stronger effect = lower value",0.981
same,normalized growth,"S. cerevisiae deletion strains, locus YMR231W, strain pep5, stronger effect = lower value",1
same,normalized growth,"S. cerevisiae deletion strains, locus YMR263W, strain SAP30, stronger effect = lower value",1.03
same,normalized growth,"S. cerevisiae deletion strains, locus YMR307W, strain GAS1, stronger effect = lower value",1.03
same,normalized growth,"S. cerevisiae deletion strains, locus YNL067W, strain RPL9B, stronger effect = lower value",1.01
same,normalized growth,"S. cerevisiae deletion strains, locus YNL071W, strain lat1, stronger effect = lower value",1.02
same,normalized growth,"S. cerevisiae deletion strains, locus YNL128W, strain TEP1, stronger effect = lower value",1.02
same,normalized growth,"S. cerevisiae deletion strains, locus YNL183C, strain NPR1, stronger effect = lower value",0.91
same,normalized growth,"S. cerevisiae deletion strains, locus YNL209W, strain ssb2, stronger effect = lower value",1.03
same,normalized growth,"S. cerevisiae deletion strains, locus YNL233W, strain BNI4, stronger effect = lower value",1.01
same,normalized growth,"S. cerevisiae deletion strains, locus YNL248C, strain rpa49, stronger effect = lower value",1.03
same,normalized growth,"S. cerevisiae deletion strains, locus YNL250W, strain rad50, stronger effect = lower value",0.429 (active)
same,normalized growth,"S. cerevisiae deletion strains, locus YNL271C, strain bni1, stronger effect = lower value",0.991
same,normalized growth,"S. cerevisiae deletion strains, locus YNL298W, strain CLA4, stronger effect = lower value",0.992
same,normalized growth,"S. cerevisiae deletion strains, locus YNL307C, strain MCK1, stronger effect = lower value",0.979
same,normalized growth,"S. cerevisiae deletion strains, locus YNL322C, strain KRE1 (second series), stronger effect = lower value",1.06
same,normalized growth,"S. cerevisiae deletion strains, locus YNL322C, strain KRE1, stronger effect = lower value",1.01
same,normalized growth,"S. cerevisiae deletion strains, locus YNR049C, strain mso1, stronger effect = lower value",1
same,normalized growth,"S. cerevisiae deletion strains, locus YNR052C, strain pop2, stronger effect = lower value",0.997
same,normalized growth,"S. cerevisiae deletion strains, locus YOL012C, strain htz1",0.802
same,normalized growth,"S. cerevisiae deletion strains, locus YOL147C, strain pex11, stronger effect = lower value",0.983
same,normalized growth,"S. cerevisiae deletion strains, locus YOR001W, strain rrp6, stronger effect = lower value",0.967
same,normalized growth,"S. cerevisiae deletion strains, locus YOR061W, strain CKA2, stronger effect = lower value",1.02
same,normalized growth,"S. cerevisiae deletion strains, locus YOR069W, strain VPS5, stronger effect = lower value",1.02
same,normalized growth,"S. cerevisiae deletion strains, locus YOR070C, strain gyp1, stronger effect = lower value",1.01
same,normalized growth,"S. cerevisiae deletion strains, locus YOR080W, strain dia2, stronger effect = lower value",1.01
same,normalized growth,"S. cerevisiae deletion strains, locus YOR083W, strain WHI5, stronger effect = lower value",1
same,normalized growth,"S. cerevisiae deletion strains, locus YOR106W, strain vam3, stronger effect = lower value",1.03
same,normalized growth,"S. cerevisiae deletion strains, locus YOR136W, strain idh2, stronger effect = lower value",0.971
same,normalized growth,"S. cerevisiae deletion strains, locus YOR144C, strain elg1, stronger effect = lower value",0.988
same,normalized growth,"S. cerevisiae deletion strains, locus YOR184W, strain ser1, stronger effect = lower value",0.972
same,normalized growth,"S. cerevisiae deletion strains, locus YOR231W, strain MKK1, stronger effect = lower value",0.951
same,normalized growth,"S. cerevisiae deletion strains, locus YOR265W, strain rbl2, stronger effect = lower value",0.984
same,normalized growth,"S. cerevisiae deletion strains, locus YOR270C, strain vph1, stronger effect = lower value",1.03
same,normalized growth,"S. cerevisiae deletion strains, locus YOR290C, strain snf2, stronger effect = lower value",1.03
same,normalized growth,"S. cerevisiae deletion strains, locus YOR316C, strain cot1, stronger effect = lower value",0.987
same,normalized growth,"S. cerevisiae deletion strains, locus YPL051W, strain arl3, stronger effect = lower value",1
same,normalized growth,"S. cerevisiae deletion strains, locus YPL055C, strain LGE1, stronger effect = lower value",1.02
same,normalized growth,"S. cerevisiae deletion strains, locus YPL078C, strain atp4, stronger effect = lower value",1.04
same,normalized growth,"S. cerevisiae deletion strains, locus YPL106C, strain sse1, stronger effect = lower value",1.06
same,normalized growth,"S. cerevisiae deletion strains, locus YPL240C, strain hsp82, stronger effect = lower value",1.01
same,normalized growth,"S. cerevisiae deletion strains, locus YPL241C, strain CIN2, stronger effect = lower value",1.01
same,normalized growth,"S. cerevisiae deletion strains, locus YPL256C, strain CLN2, stronger effect = lower value",0.945
same,normalized growth,"S. cerevisiae deletion strains, locus YPR119W, strain clb2, stronger effect = lower value",0.982
same,normalized growth,"S. cerevisiae deletion strains, locus YPR141C, strain kar3, stronger effect = lower value",0.999
same,normalized growth,"S. cerevisiae deletion strains, locus YPR163C, strain tif3, stronger effect = lower value",0.991
same,normalized growth,"S. cerevisiae deletion strains, locus YPR167C, strain met16, stronger effect = lower value",0.987
same,normalized growth,"S. cerevisiae deletion strains, strain wtn01, stronger effect = lower value",0.97
same,normalized growth,"S. cerevisiae strains, strain wild type, stronger effect = lower value",1.02
